Screens deposited in PubChem by National Center for Advancing Translational Sciences (NCATS).
ClpP mod: qHTS Assay for Activators of ClpP. Potency, µM (doses to about 57.5 µM). actives 1.9% (n = 340,000). purified B. subtilis ClpP, FRET peptide cleavage, 20 min; active = well fitted falling curve with a large enough effect; inconclusive = small, poorly fitted or top-dose-only effect; inactive = no such curve, though single readings can be large or run the other way; note: the source files actives as falling curves though it sought activators and does not explain the sign; nearly all actives have a fitted effect of over 65% in size
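Purified B. subtilis ClpP, 10 microg/mL final in Tris/HCl pH8 with KCl, BSA, glycerol and Tween-20, cleaved an Abz/nitrotyrosine-quenched decapeptide. Fluorescence (ex 320, em 430) was read at 0 and 20 min at room temperature. Delta was normalized to 5.8 microM ADEP and DMSO/no-enzyme controls.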
TDP1 cell noCPT: qHTS for Inhibitors of human tyrosyl-DNA phosphodiesterase 1 (TDP1): qHTS in cells in absence of CPT; Potency, µM (series often up to 46.2 µM), most hits filed as inhibitors; actives 15% (n = 420,000); DT40 Tdp1-/- hTDP1 cells, no CPT, ATP luminescence, 48 h; note: nearly all actives have a fitted effect of over 55% in size
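Seeded 400 DT40-hTDP1 cells/well (vehicle DMSO, no 20 nM CPT); pinned compounds; ≥48 hr at 37 °C; CellTiter-Glo luminescence as viability measure.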
TDP1 inh: qHTS Assay for Inhibitors of Tyrosyl-DNA Phosphodiesterase (TDP1). actives 0.28% (n = 350,000). Potency, µM (series often up to 130 µM), actives largely listed as inhibitors. AID 485290, 2010. recombinant TDP1, AlphaScreen DNA substrate cleavage. Tyrosyl-DNA phosphodiesterase 1 (Homo sapiens), Q9NUW8; note: nearly all actives have a fitted effect of over 40% in size
Target sequence (Q9NUW8 whole entry, looked up): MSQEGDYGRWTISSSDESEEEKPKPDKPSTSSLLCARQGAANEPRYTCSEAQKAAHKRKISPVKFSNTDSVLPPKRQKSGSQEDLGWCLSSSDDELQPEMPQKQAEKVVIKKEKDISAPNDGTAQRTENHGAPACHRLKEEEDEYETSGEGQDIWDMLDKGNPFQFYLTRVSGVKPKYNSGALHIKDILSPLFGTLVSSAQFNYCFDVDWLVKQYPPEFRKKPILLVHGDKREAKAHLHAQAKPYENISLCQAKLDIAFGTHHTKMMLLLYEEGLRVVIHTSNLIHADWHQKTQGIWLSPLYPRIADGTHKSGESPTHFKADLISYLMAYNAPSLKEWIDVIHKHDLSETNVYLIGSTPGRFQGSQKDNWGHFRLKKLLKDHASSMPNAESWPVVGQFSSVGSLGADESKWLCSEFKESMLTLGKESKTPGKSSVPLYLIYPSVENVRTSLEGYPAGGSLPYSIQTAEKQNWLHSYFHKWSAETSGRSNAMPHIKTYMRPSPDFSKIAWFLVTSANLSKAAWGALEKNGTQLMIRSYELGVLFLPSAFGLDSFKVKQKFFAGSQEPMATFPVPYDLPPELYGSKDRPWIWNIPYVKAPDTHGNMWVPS
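Steps: enzyme plus compound, 15 min RT; add biotin/phosphotyrosine-FITC oligonucleotide (15 nM final), react 5 min; add donor/acceptor beads (10 ug/ml final), 10 min; read AlphaScreen. Tdp1 at 1 nM final.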
TDP1 cell CPT: qHTS for Inhibitors of human tyrosyl-DNA phosphodiesterase 1 (TDP1): qHTS in cells in presence of CPT; chicken DT40 Tdp1-/-;hTDP1 cells + 20 nM CPT, ATP luminescence, 48 h; Potency, µM (highest dose often 46.2 µM), actives largely listed as inhibitors; actives 12% (n = 420,000); AID 686979, 2013; note: nearly all actives have a fitted effect of over 55% in size
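Cell growth measured by CellTiter-Glo luminescence after a minimum 48 h, 37 C compound exposure with 20 nM CPT in Tdp1-knockout DT40 cells stably expressing hTDP1, seeded 400/well; qHTS titration format.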
Each line names hits and unclear results; the compound was inactive in the other large screens. Only some compounds are listed: those with a hit (about 17% of all), similar ones and a draw of the others. Unless noted, calls come from the whole dose curve; as a rule, active = well fitted curve in the direction sought with a large enough effect; inconclusive = small, poorly fitted or top-dose-only effect, or another doubt; inactive = no such curve, though single readings can be large; an effect the other way counts as inactive or inconclusive.

Fc1ccccc1OCCSc1nnnn1-c1ccccc1	none
CCN(Cc1nc2ccccc2c(=O)[nH]1)C(=O)c1ccc(C)c(NC(=O)c2ccco2)c1	TDP1 cell noCPT inconclusive
CCOC(=O)c1ccc(NC(=O)N2CCN(c3cccc(OC)c3)CC2)cc1	TDP1 cell noCPT 18µM, TDP1 cell CPT inconclusive (no result: ClpP mod)
CCCCN(CC)C(=O)CSc1nc2c(sc3ccccc32)c(=O)n1CCc1ccccc1	TDP1 cell noCPT 5.17µM, TDP1 cell CPT inconclusive
Cc1ccc(S(=O)(=O)N2CCCCC2)cc1NC(=O)CNC(C)c1ccc(Cl)c(Cl)c1 (centres undefined)	TDP1 cell noCPT 13µM, TDP1 cell CPT 15µM
C[C@@H]1CCCCO[C@H](CN(C)C)[C@H](C)CN([C@@H](C)CO)C(=O)c2cc(NC(=O)Nc3ccc(C(F)(F)F)cc3)ccc2O1	TDP1 cell CPT inconclusive (no result: TDP1 inh)
COc1ccc(CC(N)c2csc(Nc3nc(C)cnc3C)n2)cc1 (centres undefined)	TDP1 cell noCPT 15µM, TDP1 cell CPT 18µM (no result: TDP1 inh)
Cc1ccc(CNC(=O)c2cc(NS(=O)(=O)c3ccc(C)cc3)ccn2)cc1	none
COc1cccc(C(=O)NNc2nc(C)cc(C)n2)c1	none
C=C[C@@H]1c2ccccc2N(S(=O)(=O)c2ccc(C)cc2)[C@H](c2ccccc2)C1(C#N)C#N	TDP1 cell noCPT 21µM, TDP1 cell CPT 7.9µM
O=C(O)C1=C(CSc2nnnn2CS(=O)(=O)O)CS[C@@H]2[C@H](NC(=O)[C@H](O)c3ccccc3)C(=O)N12	none (no result: ClpP mod, TDP1 inh)
Cc1ccc(S(=O)(=O)c2nnn3c2nc(NC2CCN(Cc4ccccc4)CC2)c2ccccc23)cc1C	TDP1 cell noCPT 5.8µM, TDP1 cell CPT 12µM
Cc1ccc(OCc2cc(C(=O)NCc3cc(F)ccc3C)no2)cn1	TDP1 cell noCPT inconclusive, TDP1 cell CPT 16µM (no result: TDP1 inh)
COc1ccc(Oc2ccc(S(=O)(=O)N3CCCCC3)cc2S(=O)(=O)N2CCCCC2)cc1	TDP1 cell noCPT inconclusive (no result: ClpP mod)
COc1ccc(NC(=O)C2(c3cccs3)CCOCC2)cc1Cl	TDP1 cell noCPT inconclusive
CCN1CCc2c(OCC(=O)N3CCc4ccccc43)cccc2C1=O	none (no result: ClpP mod, TDP1 cell noCPT, TDP1 cell CPT)
Cc1cccc(C(=O)N2N=C(c3ccc(NS(C)(=O)=O)cc3)CC2c2cccs2)c1 (centres undefined)	TDP1 cell CPT 23µM (no result: TDP1 inh)
Cc1ccc2c(c1)cc(CN(Cc1ccco1)S(=O)(=O)c1ccccc1)c1nnnn12	TDP1 cell noCPT 21µM, TDP1 cell CPT 13µM
Cc1noc(C)c1-c1ccc(C(=O)NCCC(F)(F)F)c2occc12	TDP1 cell noCPT inconclusive, TDP1 cell CPT 15µM (no result: TDP1 inh)
O=c1cc(C2CCCCC2)[nH]c(=O)[nH]1	none (no result: TDP1 inh)
c1ccc(CN2CCN(c3nc4ccccc4c4ccccc34)CC2)cc1	ClpP mod inconclusive, TDP1 cell noCPT inconclusive, TDP1 cell CPT 20.6µM
Cc1cc(CNC(=O)COc2ccccc2F)c2ccccc2n1	TDP1 cell noCPT inconclusive, TDP1 cell CPT 15µM
O=C(Cc1ccc2c(c1)OCCO2)Nc1ccc(Cl)c(S(=O)(=O)N2CCOCC2)c1	TDP1 cell CPT inconclusive
C=CCC[C@H](CCCCC)OC(=O)/C=C/[C@@H](O)[C@H](O)C[C@@H](O)CC=C	TDP1 cell noCPT 18µM, TDP1 cell CPT 18µM (no result: TDP1 inh)
COc1cccc(-c2nc(NCCNC(C)=O)c3ccccc3n2)c1	none (no result: ClpP mod, TDP1 inh)
O=C(CSc1cccc[n+]1[O-])c1ccc(Cl)s1	TDP1 cell noCPT 1.3µM, TDP1 cell CPT 0.731µM
CN(C(=O)CN1C(=O)S/C(=C\c2ccccc2Cl)C1=O)C1CCS(=O)(=O)C1 (centres undefined)	none
Cc1ccc(CCNC(=O)c2cn(C)c3ccc(S(=O)(=O)N4CCC(C)CC4)cc3c2=O)cc1	TDP1 cell noCPT inconclusive
CC(=O)c1ccccc1OCC(O)CN1CCN(c2ccccn2)CC1 (centres undefined)	none (no result: ClpP mod)
